According to PubChem BioAssay (NCATS):
Inconclusive results are not listed. Calls come from the whole dose curve.

Assay: S16 Schwann cell PMP22 intronic element beta-lactamase assay (AID 624044); note: nearly all actives have a fitted effect of over 15% in size
Conditions: S16 rat Schwann cells, PMP22 element beta-lactamase FRET, 24 h; series mostly up to 17.1 µM; ratio activity, negative = inhibition: at the top concentration
Excerpt: Description: Charcot-Marie-Tooth-Association [CMTA] National Center for Advancing Translational Sciences [NCATS] Charcot-Marie-Tooth (CMT) disease was first characterized by Jean-Martin Charcot and Pierre Marie in France and, independently, by Howard Henry Tooth in England in 1886. CMT is one of the most common inherited neurological diseases, affecting approximately 1 in 2,500 Americans. […] The most prevalent type of CMT is known as CMT1A and caused by a duplication of the PMP22 gene which leads to over-expression of this protein. PMP22 is a glycosylated intrinsic membrane protein accounting for 2-5% of the myelin protein content, and its over-expression results in demyelination and subsequently axonal loss. A pair of cellular transcription-based assays was developed in the S16 rat Schwann cell lines (Hai, M., et al., 2002) stably transfected with orthogonal reporters - firefly luciferase (Fluc) and beta-lactamase (beta-Lac) - whose expression is driven by an intronic regulatory element of the PMP22 gene (Jones, E.A., et al., 2011) to recapitulate endogenous expression of PMP22. The current assay employs Blac as a reporter of PMP22 expression. A comprehensive library of approved drugs, the NCGC Pharmaceutical Collection (Huang, R., et al., 2011), was screened in the cross-validating platform of the orthogonal reporter assays to identify drug modulators inhibitory towards PMP22 expression. A set of counter-screens was devised to address non-specific activity of the library. An ATP-dependent CellTiter-Glo assay (developed by Promega Corp) was utilized to control cell viability. In addition, biochemical Fluc enzyme assay was performed to assess direct inhibition of the Fluc enzymatic activity. References Hai, M., Muja, N., DeVries, G.H., Quarles, R.H. and Patel, P.I. Comparative analysis of Schwann cell lines as model systems for myelin gene transcription studies. J Neurosci Res, 2002. 69(4): pp 497-508 Huang, R., Southall, N., Wang, Y., Yasgar A., Shinn P., Jadhav, A. , Nguyen, D.-T. and Austin, C.P., The NCGC pharmaceutical collection: a comprehensive resource of clinically approved drugs enabling repurposing and chemical genomics. Sci Transl Med, 2011. 3(80): p. 80ps16.
S16 Schwann cell PMP22 intronic element beta-lactamase assay The beta-Lac-expressing S16 cells were seeded in black clear-bottom 1536 well plates at between 500-750 cells/6uL in DMEM medium containing 10% FBS, w/o phenol red. After overnight incubation at 37 degree Celsius/5% C02, 23 nL of compounds or DMSO were delivered to each well using a pin tool, followed by 24h-incubation at 37 degree Celsius/5% C02. Then one microl of LiveBLAzer FRET B/G detection mix (Invitrogen) was added to each well. An EnVision plate reader (PerkinElmer) was used to detect the dual beta-Lac output composed of fluorescence at 460nm for beta-Lac expression and FRET at 535nm for cell viability. The % signal at 535 nm was scaled to a full range of DMSO and zero and then normalized using the maximum response observed in the screen as 100% activity. The % signal at 460nm was normalized to the average readings of potassium clavulanate (a positive control) - treated cells relative to DMSO-treated cells (0% Activity). The concentration-effect curves were then classified based on curve quality (r2), response magnitude and degree of measured activity.

Ratio activity, negative = inhibition, inactive:
COC1OC(CO)C(OC2OC(C(=O)O)C(OC3OC(COS(=O)(=O)O)C(OC4OC(C(=O)O)C(OC5OC(CO)C(OC6OC(C(=O)O)C(OC7OC(COS(=O)(=O)O)C(OC8OC(C(=O)O)=C[C@H](O)C8OS(=O)(=O)O)C(O)C7NC(C)=O)[C@@H](O)C6O)C(O)C5NC(C)=O)[C@@H](O)C4O)C(O)C3NC(C)=O)[C@@H](O)C2O)C(O)C1NC(C)=O (stereo not given in full) 2.01% [at 38.3 µM], CCN[C@@H]1CN(CCCOC)S(=O)(=O)c2sc(S(N)(=O)=O)cc21 9.51%, COc1cc(N)c(Cl)cc1C(=O)N[C@H]1CCN(CCCOc2ccc(F)cc2)C[C@H]1OC -10.4%, COc1cc2nc(N3CCN(C(=O)[C@@H]4CCCO4)CC3)nc(N)c2cc1OC 5.18% [at 38.3 µM], O=C(NC[C@@H](O)CO)c1c(I)c(C(=O)NC[C@@H](O)CO)c(I)c(N(CCO)C(=O)CO)c1I 2.72%, CCC(=O)O[C@@H]1[C@H](C)O[C@H](O[C@H]2[C@@H](N(C)C)[C@H](O)[C@@H](O[C@@H]3[C@@H](CC=O)C[C@@H](C)[C@@H](O)/C=C\C=C/C[C@@H](C)OC(=O)C[C@@H](OC(=O)CC)[C@H]3OC)O[C@H]2C)C[C@]1(C)O 2.18%, C=CC1=C(C(=O)O)N2C(=O)[C@@H](NC(=O)/C(=N\OCC(=O)O)c3csc(N)n3)[C@@H]2SC1 -2.76%, C[C@H](Oc1ccccc1)C(=O)N[C@@H]1C(=O)N2[C@@H]1SC(C)(C)[C@@H]2C(=O)O 3.01%, COC(=O)[C@@H]1[C@@H]2C[C@H]3c4[nH]c5cc(OC)ccc5c4CCN3C[C@@H]2C[C@H](OC(=O)/C=C\c2cc(OC)c(OC)c(OC)c2)[C@H]1OC -7.45%, C[C@@H](CNC1CCCCC1)OC(=O)c1ccccc1 -17.7%, CCCC[C@H](CC)CN1CN(C[C@@H](CC)CCCC)CC(C)(N)C1 6.2%, CNC1CC(N)[C@H](O)[C@@H](O[C@@H]2OC(CO)C3OC4(OC(C(N)CO)C(O)C(O)C4O)O[C@@H]3[C@H]2O)C1O (stereo not given in full) -4.57% [at 38.3 µM], OCC1OC(n2cnc3c(=S)nc[nH]c32)C(O)C1O (stereo not given) -18.6% [at 38.3 µM], CC1=C(C(=O)O)N2C(=O)[C@@H](NC(=O)[C@@H](N)c3ccc(O)cc3)[C@@H]2SC1 1.83%, C#C[C@@]1(O)CC[C@@H]2[C@@H]3CCC4=C(CCC(=O)C4)[C@H]3CC[C@]21C 0.177%, CCN(CC)CCOC(=O)[C@@H](Cc1cccc2ccccc12)C[C@@H]1CCCO1 0.885%, COc1ccc(C[C@@](C)(N)C(=O)O)cc1OC -3.71%, C[C@H]1CS(=O)(=O)CCN1/N=C\c1ccc([N+](=O)[O-])o1 0.824%, C[C@]12CCC(=O)C=C1CCC1C2C(=O)C[C@]2(C)C1CC[C@]2(O)C(=O)CO (stereo not given in full) 2.24% [at 38.3 µM], C[C@@H]1Cc2ccccc2N1NC(=O)c1ccc(Cl)c(S(N)=O)c1 (stereo not given in full) -2.54%, O[C@@](CCN1CCCC1)(c1ccccc1)C1CCCCC1 -2.42%, CCN(CCCCOC(=O)c1ccc(OC)c(OC)c1)[C@@H](C)Cc1ccc(OC)cc1 -0.354%, COC1C=CO[C@@]2(C)Oc3c(C)c(O)c4c(O)c(c(C=NN5CCN(C)CC5)c(O)c4c3C2=O)NC(=O)/C(C)=C\C=CC(C)C(O)[C@@H](C)C(O)C(C)[C@H](OC(C)=O)C1C (stereo not given in full) -11.7% [at 38.3 µM], Cc1ncc([N+](=O)[O-])n1C[C@H](O)CCl 0.49%, Cc1ccsc1/C=C\C1=NCCCN1C 3.01%, NS(=O)(=O)c1cc2c(cc1Cl)N[C@@H](C(Cl)Cl)NS2(=O)=O 0.354%, CC1(C)S[C@@H]2[C@H](NC(=O)[C@@H](N)c3ccccc3)C(=O)N2[C@H]1C(=O)O[C@H]1OC(=O)c2ccccc21 0.708%, CC(=O)O[C@@]1(C(C)=O)CCC2C3CC(C)C4=CC(=O)CC[C@@]4(C)C3CC[C@]21C (stereo not given in full) 6.91% [at 38.3 µM], Clc1ccc([C@H](Cn2ccnc2)OCc2csc3c(Cl)cccc23)c(Cl)c1 -12.7%, CN(C)CCCOC1C(C(O)CO)OC2OC(C)(C)O[C@@H]21 (stereo not given in full) 0.507% [at 38.3 µM], CCOC(=O)O[C@@H](C)OC(=O)[C@@H]1N2C(=O)[C@@H](NC(=O)[C@@H](N)c3ccccc3)[C@H]2SC1(C)C -11.9%, CCC(C)C(=O)OC1CC(O)C=C2C=CC(C)C(CCC(O)CC(O)CC(=O)O)C21 (stereo not given) -2.07% [at 38.3 µM], N[C@@H]1C(O)OC(CO)C(O)C1O (stereo not given in full) -1.78% [at 38.3 µM], CO[C@]1(NC(=O)[C@H](C(=O)O)c2ccc(O)cc2)C(=O)N2C(C(=O)O)=C(CSc3nnnn3C)CO[C@H]21 1.42%, CCC(C)(C)C(=O)O[C@@H]1C[C@H](C)C=C2C=C[C@H](C)[C@@H](CC[C@H]3C[C@@H](O)CC(=O)O3)[C@H]21 9.19%, C[C@@H](C(=O)O)c1ccc(C(=O)c2ccccc2)s1 -8.56%, CC[C@H]1NC(=O)c2cc(S(N)(=O)=O)c(Cl)cc2N1 -8.6%, CC(C)(C)NC(=O)[C@@H]1CC[C@@H]2[C@@H]3CC[C@@H]4NC(=O)C=C[C@@]4(C)[C@H]3CC[C@]21C 2.24%, CCN(CC)[C@@H](C)CN1c2ccccc2Sc2ccccc21 1.48%, NC(CCC(=O)N[C@@H](CS)C(=O)NCC(=O)O)C(=O)O (stereo not given in full) -7.25% [at 38.3 µM]
